Data published in the supplement of paper PMC12494721.
Structures can show the parent of a compound that is named as a salt.

Legend:
Details in all cases: 20 µM; incubation time: 27 h, anaerobic, 37 °C;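 for the amine columns active = adjusted P below 0.05 in both replicates with a change the same way and a mean fold change under 0.8 or over 1.25; inactive = the rest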
[1] = tested on: Clostridium sporogenes DSM 1664; assay: growth (OD595) fold change vs plate DMSO controls (fold change (ratio)); higher = more growth
How it was run: (§1)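 Shaken 96-well cultures in mGAM, grown anaerobically for 27 h at 37 °C, were read at 595 nm. OD came from blank-subtracted readings, corrected for background with 20 µM compound solutions in water and scaled by a calibration factor of 5. Growth is the fold change versus the plate's median DMSO control. Values average 2 biological replicates, and any fold change above 1.5 is NA.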

Escherichia coli IAI1 [2] = assay: as above
How it was run: as §1

[3] = tested on: Klebsiella aerogenes DSM 30053; assay: as above
How it was run: as §1

[4] = tested on: Ruminococcus gnavus DSM 108212; assay: as above
How it was run: as §1

[5] = tested on: Klebsiella aerogenes DSM 30053; assay: fold change of Histamine concentration vs plate DMSO controls (fold change (ratio)); higher = more amine produced, active = hit call of the paper (significant change in both replicates, either direction)
How it was run: (§2)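 In 80 µL wells, cultures of four gut bacterial strains in mGAM started at OD 0.1 before a 1:1 dilution and grew anaerobically at 37 °C for 27 h. Compounds were added to 20 µM final, except sweeteners at 50 µM final. After extraction of whole cultures with cold acetonitrile/methanol plus 0.1% formic acid and centrifugation, amines were measured by LC–triple-quadrupole MS in dynamic MRM mode against external calibration curves, with within-batch drift correction. Values give fold change over DMSO controls on the same plate, averaged across 2 biological replicates.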

[6] = tested on: Clostridium sporogenes DSM 1664; assay: fold change of Tryptamine concentration vs plate DMSO controls (fold change (ratio)); higher = more amine produced, active = hit call of the paper (significant change in both replicates, either direction)
How it was run: as §2

[7] = tested on: Ruminococcus gnavus DSM 108212; assay: as above
How it was run: as §2

Escherichia coli IAI1 [8] = assay: fold change of Putrescine concentration vs plate DMSO controls (fold change (ratio)); higher = more amine produced, active = hit call of the paper (significant change in both replicates, either direction)
How it was run: as §2

[9] = tested on: Klebsiella aerogenes DSM 30053; assay: as above
How it was run: as §2

Escherichia coli IAI1 [10] = assay: fold change of Cadaverine concentration vs plate DMSO controls (fold change (ratio)); higher = more amine produced, active = hit call of the paper (significant change in both replicates, either direction)
How it was run: as §2

[11] = tested on: Klebsiella aerogenes DSM 30053; assay: as above
How it was run: as §2

[12] = tested on: Ruminococcus gnavus DSM 108212; assay: fold change of 2-Phenylethylamine concentration vs plate DMSO controls (fold change (ratio)); higher = more amine produced, active = hit call of the paper (significant change in both replicates, either direction)
How it was run: as §2

Row | SMILES | growth [1] | growth (Escherichia coli IAI1 [2]) | growth [3] | growth [4] | fold change of Histamine concentration [5] | fold change of Tryptamine concentration [6] | fold change of Tryptamine concentration [7] | fold change of Putrescine concentration (Escherichia coli IAI1 [8]) | fold change of Putrescine concentration [9] | fold change of Cadaverine concentration (Escherichia coli IAI1 [10]) | fold change of Cadaverine concentration [11] | fold change of 2-Phenylethylamine concentration [12]
1 | CC(Cc1ccccc1)NCCC(c1ccccc1)c1ccccc1 (configuration not stated) [Prenylamine lactate] | 1.01 | 0.997 | 1 | 1.45 | 0.979 (inactive) | 0.96 (inactive) | 0.913 (inactive) | 1.37 (inactive) | 0.961 (inactive) | 0.657 (active) | 0.987 (inactive) | 0.983 (inactive)
2 | CC(=O)OCC1=C(C(=O)O)N2C(=O)[C@@H](N)[C@H]2SC1 [Cephalosporanic acid, 7-amino] | 1.05 | 1.05 | 0.979 | 0.924 | 1.07 (inactive) | 1.04 (inactive) | 0.949 (inactive) | 1.05 (inactive) | 1.01 (inactive) | 1 (inactive) | 0.985 (inactive) | 0.942 (inactive)
3 | CNC(=O)ON=C(C)SC | 1.01 | 0.969 | 1 | 0.984 | 1.04 (inactive) | 1.06 (inactive) | 1.06 (inactive) | 1 (inactive) | 0.967 (inactive) | 0.892 (inactive) | 1 (inactive) | 1.09 (inactive)
4 | O=C(O)COc1ccc(Cl)cc1Cl | 0.956 | 1.01 | 1.07 | 1.22 | 0.958 (inactive) | 1.02 (inactive) | 0.967 (inactive) | 1 (inactive) | 1 (inactive) | 0.996 (inactive) | 1.01 (inactive) | 0.929 (inactive)
5 | c1ccc2c(c1)ccc1c3ccccc3sc21 [Benzo[b]naphtho[2,1-d]thiophene] | 0.989 | 0.988 | 1.11 | 1.07 | 1.02 (inactive) | 0.962 (inactive) | 1.01 (inactive) | 1.01 (inactive) | 1.03 (inactive) | 0.992 (inactive) | 1.01 (inactive) | 0.99 (inactive)
6 | CCN(CC)c1nc(C)cc(OP(=S)(OC)OC)n1 | 1.04 | 1.01 | 0.98 | 1.13 | 1.01 (inactive) | 1.06 (inactive) | 1.06 (inactive) | 1.02 (inactive) | 0.969 (inactive) | 0.901 (inactive) | 1 (inactive) | 1.05 (inactive)
7 | O=C(O)C(F)(F)C(F)(F)C(F)(F)C(F)(F)C(F)(F)C(F)(F)F [PFHpA (Perfluoroheptanoic acid)] | 0.939 | 1.01 | 0.994 | 0.995 | 0.997 (inactive) | 1.06 (inactive) | 0.979 (inactive) | 1.03 (inactive) | 1.02 (inactive) | 1.04 (inactive) | 1 (inactive) | 0.98 (inactive)
8 | CNC(C)(C)Cc1ccccc1 [Mephentermine hemisulfate] | 1.05 | 0.976 | 0.99 | 0.991 | 0.952 (inactive) | 1.04 (inactive) | 1.24 (inactive) | 1.03 (inactive) | 0.952 (inactive) | 0.943 (inactive) | 1.01 (inactive) | 1.38 (inactive)
9 | C[C@]12CC[C@H](O)C[C@H]1CC[C@@H]1[C@@H]2C[C@@H](O)[C@]2(C)[C@@H](C3=CC(=O)OC3)CC[C@]12O [Digoxigenin] | 0.957 | 1.07 | 1.03 | 0.974 | 0.938 (inactive) | 1.04 (inactive) | 1.12 (inactive) | 1.04 (inactive) | 0.964 (inactive) | 1.01 (inactive) | 1.01 (inactive) | 1.12 (inactive)
10 | CN(C)C(=O)Oc1cc(OC(=O)N(C)C)cc(C(O)CNC(C)(C)C)c1 (configuration not stated) [Bambuterol hydrochloride] | 1.09 | 1.03 | 1 | 1.18 | 1.03 (inactive) | 1.03 (inactive) | 1.02 (inactive) | 0.988 (inactive) | 1.03 (inactive) | 1 (inactive) | 0.995 (inactive) | 1.02 (inactive)
11 | NCC(O)c1ccc(O)cc1 (configuration not stated) [Octopamine hydrochloride] | 0.798 | 1.03 | 0.986 | 0.994 | 1.04 (inactive) | 1.04 (inactive) | 0.937 (inactive) | 1.11 (inactive) | 1.02 (inactive) | 1.01 (inactive) | 1 (inactive) | 0.875 (inactive)
12 | CC[C@H](C)[C@H]1O[C@]2(C=C[C@@H]1C)C[C@@H]1C[C@@H](C/C=C(\C)[C@@H](O[C@H]3C[C@H](OC)[C@@H](O[C@H]4C[C@H](OC)[C@@H](O)[C@H](C)O4)[C@H](C)O3)[C@@H](C)/C=C/C=C3\CO[C@@H]4[C@H](O)C(C)=C[C@@H](C(=O)O1)[C@]34O)O2.CO[C@H]1C[C@H](O[C@H]2[C@H](C)O[C@@H](O[C@@H]3/C(C)=C/C[C@@H]4C[C@@H](C[C@]5(C=C[C@H](C)[C@@H](C(C)C)O5)O4)OC(=O)[C@@H]4C=C(C)[C@@H](O)[C@H]5OC/C(=C\C=C\[C@@H]3C)[C@]54O)C[C@@H]2OC)O[C@@H](C)[C@@H]1O [Avermectin B1] | 1.13 | 1.06 | 0.967 | 0.91 | 0.906 (inactive) | 0.921 (inactive) | 0.929 (inactive) | 1.06 (inactive) | 0.985 (inactive) | 0.996 (inactive) | 0.995 (inactive) | 0.883 (inactive)
13 | O=[N+]([O-])c1ccc2ccc3cccc4ccc1c2c34 [1-Nitropyrene] | 0.638 | 1.04 | 1 | 0.914 | 0.971 (inactive) | 0.785 (inactive) | 0.952 (inactive) | 1.03 (inactive) | 1 (inactive) | 0.96 (inactive) | 1.01 (inactive) | 0.967 (inactive)
14 | CC(Cc1ccc(O)cc1)NCC(O)c1cc(O)cc(O)c1 (configuration not stated) [Fenoterol hydrobromide] | 1 | 1 | 1.01 | 1.21 | 1.06 (inactive) | 0.982 (inactive) | 1.04 (inactive) | 1.02 (inactive) | 1.04 (inactive) | 0.983 (inactive) | 0.991 (inactive) | 1.04 (inactive)
15 | COc1ccc(C(CN(C)C)C2(O)CCCCC2)cc1 (configuration not stated) [Venlafaxine] | 0.902 | 0.974 | 0.983 | 1.1 | 1.04 (inactive) | 0.942 (inactive) | 1.01 (inactive) | 1.04 (inactive) | 1 (inactive) | 0.819 (inactive) | 0.974 (inactive) | 1.06 (inactive)
16 | CCCCN(CCCC)N=O [DBNA (N-nitrosodibutylamine)] | 0.789 | 0.729 | 0.673 | 0.238 | 1.03 (inactive) | 1.01 (inactive) | 1.01 (inactive) | 1.03 (inactive) | 1.02 (inactive) | 1.05 (inactive) | 1.01 (inactive) | 1.01 (inactive)
17 | C#C[C@]1(O)C=C[C@H]2[C@@H]3CCC4=CC(=O)CC[C@@H]4[C@H]3CC[C@@]21CC [Gestodene] | 1.16 | 1.02 | 1 | 0.924 | 1 (inactive) | 1.03 (inactive) | 1.01 (inactive) | 1.02 (inactive) | 0.993 (inactive) | 0.995 (inactive) | 0.988 (inactive) | 0.977 (inactive)
18 | CCCC(C)C1(CC)C(=O)NC(=O)NC1=O (configuration not stated) [Pentobarbital] | 1.06 | 1.08 | 0.979 | 0.814 | 1.07 (inactive) | 0.993 (inactive) | 1.02 (inactive) | 1.1 (inactive) | 1.02 (inactive) | 1.01 (inactive) | 0.988 (inactive) | 1.04 (inactive)
19 | CCC(C)(c1ccc(O)cc1)c1ccc(O)cc1 [Bisphenol B] | 1.05 | 1.04 | 0.977 | 1.02 | 1.06 (inactive) | 1.04 (inactive) | 0.962 (inactive) | 0.976 (inactive) | 0.994 (inactive) | 1 (inactive) | 0.98 (inactive) | 0.974 (inactive)
20 | COCc1cnc(C2=NC(C)(C(C)C)C(=O)N2)c(C(=O)O)c1 (configuration not stated) | 1.1 | 1.04 | 0.971 | 0.967 | 1.03 (inactive) | 1.11 (inactive) | 1.17 (inactive) | 0.961 (inactive) | 0.797 (inactive) | 0.852 (inactive) | 1.06 (inactive) | 1.43 (inactive)
21 | CNC(=O)c1cc(Cl)cc(C)c1NC(=O)c1cc(Br)nn1-c1ncccc1Cl | 0.896 | 1.11 | 1.06 | 1.17 | 0.901 (inactive) | 0.953 (inactive) | 0.997 (inactive) | 1.02 (inactive) | 0.982 (inactive) | 0.964 (inactive) | 0.999 (inactive) | 1.01 (inactive)
22 | CN[C@@H]1C[C@@H](c2ccc(Cl)c(Cl)c2)c2ccccc21 [Indatraline hydrochloride] | 1.13 | 1.06 | 0.959 | 0.932 | 0.904 (inactive) | 1.29 (inactive) | 0.8 (inactive) | 0.811 (inactive) | 0.863 (inactive) | 0.98 (inactive) | 1.1 (inactive) | 0.883 (inactive)
23 | Nc1nc(N)nc(N)n1 [Melamine] | 0.88 | 0.99 | 0.966 | 1.11 | 0.958 (inactive) | 1.05 (inactive) | 1.01 (inactive) | 0.988 (inactive) | 0.956 (inactive) | 0.95 (inactive) | 1.01 (inactive) | 1.05 (inactive)
24 | CCCCN(CCCC)SN(C)C(=O)Oc1cccc2c1OC(C)(C)C2 | 1.06 | 1.03 | 1.01 | 0.993 | 1.01 (inactive) | 0.965 (inactive) | 1.01 (inactive) | 1.05 (inactive) | 1.02 (inactive) | 1.03 (inactive) | 0.998 (inactive) | 0.987 (inactive)
25 | S=C(NC1CCCCC1)N1CCC(c2cnc[nH]2)CC1 [Thioperamide maleate] | 0.957 | 1.03 | 1.02 | 1.03 | 1.07 (inactive) | 1.05 (inactive) | 1.02 (inactive) | 0.98 (inactive) | 1.02 (inactive) | 0.951 (inactive) | 0.987 (inactive) | 1.01 (inactive)
26 | C#CCN1C(=O)COc2cc(F)c(N3C(=O)C4=C(CCCC4)C3=O)cc21 | 0.947 | 0.989 | 1 | 0.933 | 1.02 (inactive) | 1.14 (inactive) | 0.98 (inactive) | 1.01 (inactive) | 1.01 (inactive) | 1.04 (inactive) | 0.988 (inactive) | 0.969 (inactive)
